Test results published in PubChem BioAssay.
The source made the active and inactive calls.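 Rule for the calls, unless noted: active = fluorescence slope higher than the sample average by over 3 SD (cut at about -0.22 in these data, passing the limit was not always enough); inactive = the rest.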

What was measured:
[1] = inhibitors of TNFa-induced NFkB p65 translocation, primary screen, imaging, HUVEC, MLSMR starter and 10KST1 sets (AID 438;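 active = inhibition above 20% together with a positive visual image hit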;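 note: compound added about 3h40 before a 20 min TNFalpha stimulation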;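 for inhibition: signal is the nuclear over cytoplasmic p65 intensity ratio per well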); details: HUVEC TNFa-induced p65 nuclear translocation; cell count: measured here: nuclei count (cytotoxicity indicator), at 2.08 µM; inhibition: at 2 µM, stronger effect = higher value, 0% TNFa-plus-vehicle, 100% no-TNFa wells
[2] = reduction of polyQ htt aggregates in cells – imaging, exon1htt(103Q)mCFP cells, high-content imaging, primary screen (AID 483;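 active = visual image review flags a hit and inhibition of aggregation exceeds 20%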;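 note: compound exposure lasted 3 days before fixation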;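 for nuclei count: percent of the per-plate median nuclei count of sample wells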); details: exon1htt(103Q)mCFP cell line, aggregate imaging, at 2 µM; inhibition of aggregation: stronger effect = higher value; nuclei count: measured here: cell count, toxicity
[3] = endothelial E-selectin expression blockers – imaging, HUVEC, immunofluorescence, MLSMR starter and 10KST1 sets, primary screen (AID 487;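 active = visually confirmed hit in the image check and inhibition above 20%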;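 for inhibition: signal is fraction of cell area covered by stained E-selectin grains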;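 for nuclei count: 100% = median nuclei count of all wells on the same plate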); details: HUVEC TNFalpha-induced E-selectin immunofluorescence imaging, at 2 µM; inhibition: stronger effect = higher value; nuclei count: measured here: cell number, toxicity
[4] = target: Voltage-gated potassium channel subunit beta-2 (Rattus norvegicus) (UniProt P62483); assay: inhibitors of rat Kvbeta2 reductase activity – biochemical, NADPH fluorescence, primary screen (AID 622); details: recombinant KvBeta, 4-cyanobenzaldehyde reduction, at 10 µM, stronger effect = higher value;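 note: slope of raw intensity against log time taken from 70 to 1610 s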
Chain of Voltage-gated potassium channel subunit beta-2 (Rattus norvegicus) (P62483 whole entry, looked up): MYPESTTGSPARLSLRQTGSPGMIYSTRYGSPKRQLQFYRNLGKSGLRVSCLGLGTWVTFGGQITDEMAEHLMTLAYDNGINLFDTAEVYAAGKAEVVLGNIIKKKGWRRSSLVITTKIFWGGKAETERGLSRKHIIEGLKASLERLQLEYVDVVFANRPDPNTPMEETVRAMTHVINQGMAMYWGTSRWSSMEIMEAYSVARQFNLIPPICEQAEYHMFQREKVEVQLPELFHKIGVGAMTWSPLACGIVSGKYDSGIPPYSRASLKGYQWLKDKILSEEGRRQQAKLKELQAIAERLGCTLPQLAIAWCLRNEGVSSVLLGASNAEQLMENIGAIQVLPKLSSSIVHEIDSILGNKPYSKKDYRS

[5] = target: Voltage-gated potassium channel subunit beta-2 (Rattus norvegicus) (UniProt P62483); assay: enhancers of rat Kvbeta2 NADPH turnover – biochemical, NADPH fluorescence, primary screen (AID 623;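 active = NADPH fluorescence slope more negative than the mean of all samples by about 3 SD, 99.7% confidence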;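 note: fluorescence intensity change per second fitted from 20 to 320 s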); details: Recombinant KvBeta, NADPH fluorescence decrease slope, 10 min; at 10 µM; stronger effect = lower value
[6] = target: Alpha-2C adrenergic receptor (Homo sapiens) (UniProt P18825); assay: compounds altering alpha2C-coupled GIRK flux – cell-based, HEK293 alpha2C/GIRK1/2, thallium flux, primary screen (AID 624;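 active = fluorescence slope after compound addition differing from the mean of all screened samples at 99.7% confidence, in either direction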;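 note: slope of fluorescence ratio to pre-addition baseline per second over 15 to 24 s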); details: thallium flux BTC fluorescence, at 10 µM, actives lie on both sides
Chain of Alpha-2C adrenergic receptor (Homo sapiens) (P18825 whole entry, looked up): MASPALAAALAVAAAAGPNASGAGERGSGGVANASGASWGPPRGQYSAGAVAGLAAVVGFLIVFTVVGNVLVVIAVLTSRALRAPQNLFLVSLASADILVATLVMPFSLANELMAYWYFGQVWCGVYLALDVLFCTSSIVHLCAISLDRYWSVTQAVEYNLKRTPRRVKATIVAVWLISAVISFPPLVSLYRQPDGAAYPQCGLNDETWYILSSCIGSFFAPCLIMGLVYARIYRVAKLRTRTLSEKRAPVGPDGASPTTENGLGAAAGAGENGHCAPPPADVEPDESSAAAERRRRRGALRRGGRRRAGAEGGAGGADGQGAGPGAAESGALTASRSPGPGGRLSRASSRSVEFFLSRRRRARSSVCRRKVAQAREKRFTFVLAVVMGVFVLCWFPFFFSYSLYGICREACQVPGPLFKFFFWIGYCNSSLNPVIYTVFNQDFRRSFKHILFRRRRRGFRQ

[7] = blockers of RIG-like receptor reporter activation – cell-based, Sendai virus stimulus, luciferase, 10K MLSCN set, TLR/RLR signaling modifier project, primary screen (AID 602276;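 active = inhibition at or above 50% at 10 µM; inactive = inhibition below 50%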;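 note: firefly luciferase from ISG56 promoter only with Renilla not read in this screen; 0% = Sendai virus plus DMSO and 100% = medium plus DMSO without virus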); details: HEK293 RL24 IRF3 luciferase reporter, at 10 µM, stronger effect = higher value
[8] = TLR3 IRF3 reporter activation blockers – cell-based, poly I:C stimulus, luciferase, 10K MLSCN set, primary screen (AID 602277;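 active = inhibition of the reporter signal at or above 50%; inactive = inhibition below 50%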); details: HEK293-TLR3 RL24 IRF3 luciferase reporter, at 10 µM, stronger effect = higher value

With Cc1noc(C)c1CSc1nnc2scc(-c3ccc(Cl)cc3)n12 as the compound, how does the cell count [1] read?
The cell count was 339.

What about the inhibition [1] of the same compound?
Its inhibition is -0.4% (inactive).

And the inhibition of aggregation [2]?
Its inhibition of aggregation is -18.6% (inactive).

What about the nuclei count [2] of the same compound?
The nuclei count was 120%.

And the inhibition [3]?
The inhibition was -88.2% (inactive).

What about the nuclei count [3] of the same compound?
Its nuclei count is 122%.

What about the fluorescence slope [4] of the same compound?
Its fluorescence slope is -0.52 (inactive).

What about the NADPH fluorescence slope [5] of the same compound?
The NADPH fluorescence slope was -2.1e-05 (inactive).

And the slope [6]?
The slope was 0.00506 (inactive).

What about the inhibition [7] of the same compound?
Its inhibition is -1.42% (inactive).

What about the inhibition [8] of the same compound?
Its inhibition is 6.73% (inactive).

With CN(C)C(=O)N1CCCC(C(=O)NCc2ccccc2)C1 (centres undefined) as the compound, how does the cell count [1] read?
The cell count was 606.

What about the inhibition [1] of the same compound?
The inhibition was -3.9% (inactive).

What about the inhibition of aggregation [2] of the same compound?
The inhibition of aggregation was -1.5% (inactive).

What about the nuclei count [2] of the same compound?
Its nuclei count is 84%.

What about the inhibition [3] of the same compound?
The inhibition was -50.4% (inactive).

What about the nuclei count [3] of the same compound?
The nuclei count was 112%.

And the fluorescence slope [4]?
Its fluorescence slope is -0.341 (inactive).

What about the NADPH fluorescence slope [5] of the same compound?
Its NADPH fluorescence slope is -2.4e-05 (inactive).

What about the slope [6] of the same compound?
Its slope is 0.00548 (inactive).

And the inhibition [7]?
Its inhibition is 40.6% (inactive).

What about the inhibition [8] of the same compound?
The inhibition was 25.4% (inactive).

For CN(C)c1ccc(NC(=O)c2cc3c(=O)n4ccccc4nc3n2C)cc1, which cell count [1] is on record?
The cell count was 216.

And the inhibition [1]?
The inhibition was -10.7% (inactive).

And the inhibition of aggregation [2]?
Its inhibition of aggregation is 4.4% (inactive).

What about the nuclei count [2] of the same compound?
The nuclei count was 89%.

What about the inhibition [3] of the same compound?
The inhibition was 52.4% (inactive).

And the nuclei count [3]?
The nuclei count was 68.8%.

And the fluorescence slope [4]?
The fluorescence slope was -0.572 (inactive).

What about the NADPH fluorescence slope [5] of the same compound?
Its NADPH fluorescence slope is -3.5e-05 (inactive).

And the slope [6]?
The slope was 0.00472 (inactive).

And the inhibition [7]?
Its inhibition is 1.6% (inactive).

What about the inhibition [8] of the same compound?
Its inhibition is -86.3% (inactive).

Which results are given for CC1=C(C(=O)OC(C)C)C(c2ccccn2)n2ncnc2N1 (centres undefined)?
cell count [1]: 751; inhibition [1]: -0.6% (inactive); inhibition of aggregation [2]: -35.6% (inactive); nuclei count [2]: 79.5%; inhibition [3]: -75.2% (inactive); nuclei count [3]: 110%; fluorescence slope [4]: -0.569 (inactive); NADPH fluorescence slope [5]: -3e-05 (inactive); slope [6]: 0.00699 (inactive); inhibition [7]: 0.999% (inactive); inhibition [8]: 30.5% (inactive)

With Cc1ccc(NC(=O)CCN2CCc3ccccc3C2)cc1 as the compound, how does the cell count [1] read?
Its cell count is 820.

And the inhibition [1]?
The inhibition was -9.6% (inactive).

And the inhibition of aggregation [2]?
The inhibition of aggregation was -13.1% (inactive).

What about the nuclei count [2] of the same compound?
Its nuclei count is 86.9%.

What about the inhibition [3] of the same compound?
The inhibition was -44.8% (inactive).

And the nuclei count [3]?
The nuclei count was 113%.

What about the fluorescence slope [4] of the same compound?
The fluorescence slope was -0.463 (inactive).

What about the NADPH fluorescence slope [5] of the same compound?
The NADPH fluorescence slope was -0.000317 (inactive).

What about the slope [6] of the same compound?
The slope was 0.00467 (inactive).

And the inhibition [7]?
The inhibition was 5.12% (inactive).

What about the inhibition [8] of the same compound?
Its inhibition is 24.7% (inactive).

What does the source list for Cc1cc(C)c2c(=O)n(CC(=O)NCCCN3CCN(c4ccccc4F)CC3)sc2n1?
cell count [1]: 725; inhibition [1]: -2.8% (inactive); inhibition of aggregation [2]: 2.8% (inactive); nuclei count [2]: 105%; inhibition [3]: -81.4% (inactive); nuclei count [3]: 119%; fluorescence slope [4]: -0.525 (inactive); NADPH fluorescence slope [5]: -4.4e-05 (inactive); slope [6]: 0.00504 (inactive); inhibition [7]: 12% (inactive); inhibition [8]: 34.1% (inactive)

Which cell count [1] does the source give for Cc1ccc(-c2nc3ccccc3[nH]2)s1 here?
Its cell count is 362.

And the inhibition [1]?
Its inhibition is -13.1% (inactive).

What about the inhibition of aggregation [2] of the same compound?
The inhibition of aggregation was -2.5% (inactive).

And the nuclei count [2]?
Its nuclei count is 95.2%.

And the inhibition [3]?
The inhibition was -72.7% (inactive).

And the nuclei count [3]?
Its nuclei count is 101%.

And the fluorescence slope [4]?
Its fluorescence slope is -0.277 (inactive).

And the NADPH fluorescence slope [5]?
The NADPH fluorescence slope was -1.4e-05 (inactive).

And the slope [6]?
The slope was 0.00551 (inactive).

What about the inhibition [7] of the same compound?
Its inhibition is -45.9% (inactive).

And the inhibition [8]?
The inhibition was -155% (inactive).

Which cell count [1] does the source give for CC(=O)c1cccc(-n2nnnc2SCC(=O)N2CCCC2)c1 here?
Its cell count is 720.

And the inhibition [1]?
Its inhibition is -3.5% (inactive).

And the inhibition of aggregation [2]?
Its inhibition of aggregation is -2.4% (inactive).

And the nuclei count [2]?
Its nuclei count is 119%.

What about the inhibition [3] of the same compound?
The inhibition was -56% (inactive).

What about the nuclei count [3] of the same compound?
The nuclei count was 106%.

What about the fluorescence slope [4] of the same compound?
Its fluorescence slope is -0.401 (inactive).

And the NADPH fluorescence slope [5]?
Its NADPH fluorescence slope is -4.2e-05 (inactive).

What about the slope [6] of the same compound?
The slope was 0.00357 (inactive).

What about the inhibition [7] of the same compound?
Its inhibition is 4.48% (inactive).

And the inhibition [8]?
The inhibition was 14.5% (inactive).

With O=C1CC(c2ccccc2)Cc2nc(N3CCc4ccccc43)ncc21 (centres undefined) as the compound, how does the cell count [1] read?
Its cell count is 403.

What about the inhibition [1] of the same compound?
The inhibition was 1.2% (inactive).

And the inhibition of aggregation [2]?
The inhibition of aggregation was -14.1% (inactive).

And the nuclei count [2]?
Its nuclei count is 95.7%.

What about the inhibition [3] of the same compound?
The inhibition was -134% (inactive).

What about the nuclei count [3] of the same compound?
The nuclei count was 183%.

And the fluorescence slope [4]?
Its fluorescence slope is -0.0564 (inactive).

And the NADPH fluorescence slope [5]?
The NADPH fluorescence slope was -1.7e-05 (inactive).

What about the slope [6] of the same compound?
Its slope is 0.00498 (inactive).

And the inhibition [7]?
Its inhibition is 9.74% (inactive).

What about the inhibition [8] of the same compound?
Its inhibition is 2.35% (inactive).

What does the source list for CCCC(=O)Nc1c2c(nn1-c1ccc(OC)cc1)CS(=O)C2 (centres undefined)?
cell count [1]: 472; inhibition [1]: 4.2% (inactive); inhibition of aggregation [2]: -25.4% (inactive); nuclei count [2]: 117%; inhibition [3]: -70.5% (inactive); nuclei count [3]: 100%; fluorescence slope [4]: -0.476 (inactive); NADPH fluorescence slope [5]: -3.3e-05 (inactive); slope [6]: 0.00523 (inactive); inhibition [7]: 10.8% (inactive); inhibition [8]: 22.2% (inactive)

With COc1cccc(-c2nc3n(n2)C(c2ccccc2Cl)C(C(N)=O)=C(C)N3)c1 (centres undefined) as the compound, how does the cell count [1] read?
Its cell count is 595.

And the inhibition [1]?
Its inhibition is -0.8% (inactive).

And the inhibition of aggregation [2]?
The inhibition of aggregation was -7.2% (inactive).

And the nuclei count [2]?
Its nuclei count is 114%.

What about the inhibition [3] of the same compound?
Its inhibition is -26.6% (inactive).

And the nuclei count [3]?
The nuclei count was 103%.

And the fluorescence slope [4]?
The fluorescence slope was -0.393 (inactive).

And the NADPH fluorescence slope [5]?
Its NADPH fluorescence slope is 1.7e-05 (inactive).

And the slope [6]?
The slope was 0.00613 (inactive).

And the inhibition [7]?
Its inhibition is 12.1% (inactive).

What about the inhibition [8] of the same compound?
The inhibition was 38.1% (inactive).

Which cell count [1] does the source give for C=CCn1c(SCc2ccc(C#N)cc2)nnc1-c1cccc(Cl)c1 here?
The cell count was 397.

What about the inhibition [1] of the same compound?
Its inhibition is -11.3% (inactive).

And the inhibition of aggregation [2]?
Its inhibition of aggregation is 10.7% (inactive).

And the nuclei count [2]?
Its nuclei count is 95.4%.

What about the inhibition [3] of the same compound?
Its inhibition is -62.4% (inactive).

What about the nuclei count [3] of the same compound?
The nuclei count was 187%.

What about the fluorescence slope [4] of the same compound?
Its fluorescence slope is -0.421 (inactive).

And the NADPH fluorescence slope [5]?
The NADPH fluorescence slope was -4.1e-05 (inactive).

And the slope [6]?
The slope was 0.00297 (inactive).

And the inhibition [7]?
The inhibition was 11.7% (inactive).

And the inhibition [8]?
Its inhibition is 35.5% (inactive).

For Cn1c(SCC(=O)N2CCOCC2)nnc1-c1cnccn1, which cell count [1] is on record?
The cell count was 656.

And the inhibition [1]?
Its inhibition is 1% (inactive).

And the inhibition of aggregation [2]?
The inhibition of aggregation was -11.1% (inactive).

And the nuclei count [2]?
Its nuclei count is 122%.

And the inhibition [3]?
Its inhibition is -36.3% (inactive).

And the nuclei count [3]?
The nuclei count was 114%.

And the fluorescence slope [4]?
The fluorescence slope was -0.396 (inactive).

What about the NADPH fluorescence slope [5] of the same compound?
The NADPH fluorescence slope was 8e-06 (inactive).

And the slope [6]?
Its slope is 0.00449 (inactive).

What about the inhibition [7] of the same compound?
The inhibition was 3.04% (inactive).

What about the inhibition [8] of the same compound?
Its inhibition is 21.7% (inactive).

Which cell count [1] does the source give for CCCOc1ccc2ccccc2c1/C=N/n1cnnc1 here?
Its cell count is 209.

What about the inhibition [1] of the same compound?
Its inhibition is 4.6% (inactive).

What about the inhibition of aggregation [2] of the same compound?
Its inhibition of aggregation is -0.3% (inactive).

What about the nuclei count [2] of the same compound?
Its nuclei count is 89.4%.

What about the inhibition [3] of the same compound?
Its inhibition is -4.9% (inactive).

What about the nuclei count [3] of the same compound?
The nuclei count was 89.2%.

What about the fluorescence slope [4] of the same compound?
The fluorescence slope was -0.31 (inactive).

And the NADPH fluorescence slope [5]?
The NADPH fluorescence slope was -1.6e-05 (inactive).

What about the slope [6] of the same compound?
Its slope is 0.008 (inactive).

And the inhibition [7]?
The inhibition was 7.93% (inactive).

And the inhibition [8]?
Its inhibition is 3.78% (inactive).
